Experimental data: PubChem BioAssay (EPA / NIEHS)
Calls of active or inactive are those of the source. Rule for the calls: active = hit-call score of the fitted dose curve at least 0.9, where 1 is the maximum; inactive = score below 0.9.

Assay: ATG_M_06_CIS: Attagene CIS-FACTORIAL HepG2 Assay for M06 Transcription Factor (Internal Marker) (AID 2282950)
Details: HepG2 Attagene CIS-FACTORIAL M06 internal marker reporter; actives raise or lower the signal
Procedure: ATG_CIS is a cell-based, multiplexed-readout assay that uses HepG2, a human liver cell line, with measurements taken at 24 hours after chemical dosing in a 24-well plate.ATG_M_06_CIS is one of 52 assay component(s) measured or calculated from the ATG_CIS assay. It is designed to make measurements of mRNA induction, a form of inducible reporter, as detected with fluorescence intensity signals by Reverse transcription polymerase chain reaction (RT-PCR) and Capillary electrophoresis technology.Data from the assay component ATG_M_06_CIS was analyzed into 1 assay endpoint. This assay endpoint, ATG_M_06_CIS, was analyzed with bidirectional fitting relative to DMSO as the negative control and baseline of activity. Using a type of inducible reporter, measures of mRNA for gain or loss-of-signal activity can be used to understand the background control at the transcription factor-level as they relate to the gene . Furthermore, this assay endpoint can be referred to as a secondary readout, because this assay has produced multiple assay endpoints where this one serves a background control function. To generalize the intended target to other relatable targets, this assay endpoint is annotated to the background measurement intended target family, where the subfamily is internal marker.
Human liver HepG2 cells are transiently transfected with multiple reporter transcription units (MRTUs) in 6-well plates using FuGene 6 reagent (Roche; 3 ml FuGene/1 mg DNA). The MRTU constructs are regulated by a cis-regulating element (promoter). […] A major difference between the CIS and TRANS system is that in CIS activities of endogenous TFs are measured, whereas the TRANS assay evaluates changes in activities of exogenous, chimeric NR-Gal4 proteins. […] At the end of 24 hour incubation, total RNA was isolated using TriZol reagent (Invitrogen). The isolated RNA is then reverse-transcribed using oligo(dT) primer and Mo-MLV reverse transcriptase (Invitrogen) with DNAse I (Ambion) treatment for 30 min. The one-tenth of the produced cDNA was amplified by PCR using Taq DNA polymerase (Invitrogen) and two reporter sequence-specific primers. The PCR products were fluorescently labeled by primer extension with 6-arboxyfluorescein (6-FAM) 5'-labeled reporter sequence-specific primer (2 min at 95 C, 20 s at 68 C and 10 min at 72 C) and these products were digested with 5U of HpaI (New England Biolabs) for 2h at 37 C. The fragments were purified using Qiaquick PCR columns (Qiagen), analyzed on an ABI 3130xL genetic analyzer (Applied Biosystems) with peak positions identified by using a set of X-rhodamine (ROX)-labeled MapMarker1000 molecular weight standards (BioVentures). The raw capillary electrophoresis data was processed using Attagraph software (Attagene).

SMILES	outcome
OC(c1ccc(Cl)cc1)(c1ccc(Cl)cc1)C(Cl)(Cl)Cl	inactive
CCN(CC)c1nc(C)cc(OP(=S)(OC)OC)n1	inactive
CC(C)Oc1cccc(NC(=O)c2ccccc2C(F)(F)F)c1	inactive
CCCN(CC)CC1COC2(CCC(C(C)(C)C)CC2)O1 (stereo not given)	inactive
COCc1cnc(C2=NC(C)(C(C)C)C(=O)N2)c(C(=O)O)c1 (stereo not given)	inactive
Clc1cccc(C(Cl)(Cl)Cl)n1	inactive
CC(C)N1C(=O)c2ccccc2NS1(=O)=O	inactive
CCNC(=O)NC(=O)C(C#N)=NOC	inactive
CSC(=O)c1c(C(F)F)nc(C(F)(F)F)c(C(=O)SC)c1CC(C)C	inactive
CNC(=O)Oc1cccc2ccccc12	inactive
Cc1cc(C)nc(Nc2ccccc2)n1	inactive
Cc1cnc(C2=NC(C)(C(C)C)C(=O)N2)c(C(=O)O)c1 (stereo not given)	inactive
N#Cc1c(Cl)cccc1Cl	inactive
Cn1c(-c2ccccc2)cc(-c2ccccc2)[n+]1C	inactive
Clc1nc(Cl)nc(Nc2ccccc2Cl)n1	inactive
CC(C)C1(C)N=C(c2ncccc2C(=O)O)NC1=O (stereo not given)	inactive
CO/N=C(/C1=NOCCO1)c1ccccc1Oc1ncnc(Oc2ccccc2Cl)c1F	inactive
CC1(C)CCC(=Cc2ccc(Cl)cc2)C1(O)Cn1cncn1 (stereo not given)	inactive
N#CN=C1SCCN1Cc1ccc(Cl)nc1	inactive
CCSC(=O)N1CCCCCC1	inactive

SMILES	outcome
CCOP(=S)(OCC)Oc1nc(Cl)n(C(C)C)n1	inactive
COC(=O)N(C(=O)N1CO[C@@]2(C(=O)OC)Cc3cc(Cl)ccc3C2=N1)c1ccc(OC(F)(F)F)cc1	inactive
CC(C)=CC1C(C(=O)OCc2coc(Cc3ccccc3)c2)C1(C)C (stereo not given)	inactive
CCN(CC)C(=O)C(C)Oc1cccc2ccccc12 (stereo not given)	inactive
O=C(Nc1ccccc1-c1ccc(Cl)cc1)c1cccnc1Cl	inactive
COC(=O)NS(=O)(=O)c1ccc(N)cc1	inactive
CC(C)NC(=O)N1CC(=O)N(c2cc(Cl)cc(Cl)c2)C1=O	inactive
Nc1c(Cl)c(Cl)nc(C(=O)O)c1Cl	inactive
CCCC(=NOCC)C1=C(O)CC(CC(C)SCC)CC1=O (stereo not given)	inactive
COc1ccc(-c2ccccc2)cc1NNC(=O)OC(C)C	inactive
CCNP(=S)(OC)O/C(C)=C/C(=O)OC(C)C (stereo not given)	inactive
CS(=O)(=O)c1ccc(C(=O)C2C(=O)CCCC2=O)c([N+](=O)[O-])c1	inactive
CN/C(=N\[N+](=O)[O-])NCc1cnc(Cl)s1	inactive
COP(=S)(OC)SCn1nnc2ccccc2c1=O	inactive
CCCCC(C#N)(Cn1cncn1)c1ccc(Cl)cc1 (stereo not given)	inactive
CCOc1nc(F)cc2nc(S(=O)(=O)Nc3c(Cl)cccc3Cl)nn12	inactive
CCC(C)n1c(=O)[nH]c(C)c(Br)c1=O (stereo not given)	inactive
COCC(C)N(C(=O)CCl)c1c(C)csc1C (stereo not given)	inactive
C=CCOC(=O)C(C)(C)OC(=O)c1cc(-n2c(=O)cc(C(F)(F)F)n(C)c2=O)ccc1Cl	inactive
CCOC(=O)C(C)OC(=O)c1cc(Oc2ccc(C(F)(F)F)cc2Cl)ccc1[N+](=O)[O-] (stereo not given)	inactive
